Source: PubChem BioAssay
The list is not random: actives were taken first. Their share in the collection is about 3.4%.
SMARCA2 activ: increases SMARCA2 function in MMTV reporter cells | activation, % at 9.1 µM | hit rate 1% among 370,000 | MG213 cells, MMTV-luciferase reporter, dexamethasone, overnight; in the data active = activation above about 7.8%
PG9 Ab binder: binds the HIV-1 gp120 antibody PG9 | TR-FRET gp120-PG9 antibody binding | inhibition, % at 6.7 µM | hit rate 0.43% among 360,000; in the data active = inhibition above about 8.5%
HSF1 inh: HSF1 inhibition; NIH3T3-HGL HSE-luciferase, MG132-induced, luminescence 8 h; hits give low values; activity change, negative = inhibition, % at 7.5 µM (by protocol); hit rate 0.77% among 300,000;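 active = more than half of replicate wells show activity change below -50%, luminescence cut by over half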;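 note: luciferase reports HSF-1 transcriptional activity via heat shock element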
HSP90 inh: HSP90 refolding inhibition in rabbit reticulocyte lysate | luciferase refolding luminescence, 3 h | inhibition, % at 5.6 µM | hit rate 0.91% among 290,000 | AID 1789;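 active = inhibition above the screen-wide mean plus 3 SD, computed separately per campaign, cut at about 16% in these data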;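 note: inhibitors lower the luminescence because luciferase stays unfolded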
AI-2 QS modul: modulates the Vibrio harveyi AI-2 quorum sensing system. Vibrio harveyi JMH597 AI-2 luminescence/OD600 ratio, 9 h; hits give low values; strain lacks LuxN and CqsS sensors; 0 = neutral-control median. activity change, % at 7.5 µM. hit rate 0.4% among 300,000; in the data active = activity change below about -75%, passing the limit was not always enough;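 note: luminescence divided by OD600 gain over 9 h not by final OD600 alone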
FXN GAA850 act: frataxin GAA850 promoter activation | HEK293 lucGAA850 FXN promoter luciferase reporter, 24 h; percent of 10 µM SAHA response | activation, % at 6 µM | hit rate 0.56% among 360,000;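 active = activation above the average of all compounds screened plus 3 SD, cutoff fixed separately per campaign, cut at about 7.5% in these data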
Numbers stand for hits; i = inactive; nt = no result shown.

SMILES	SMARCA2 activ	PG9 Ab binder	HSF1 inh	HSP90 inh	AI-2 QS modul	FXN GAA850 act
NS(=O)(=O)c1ccc(Nc2nc(-c3ccc(F)cc3)cs2)cc1	i	i	i	i	i	i
COc1nc(-c2ccccc2)c2cc(Br)ccc2n1	i	i	-68	nt	i	i
N#CCC[C@@H]1CC[C@]2(CCCN(C(=O)c3ccno3)C2)O1	i	nt	nt	nt	nt	nt
CC(=O)Nc1ccc(SCC(=O)c2cc(C)n(-c3ccccc3)c2C)cc1	i	i	-67.5	i	i	i
Cn1c(=O)oc2cc(S(=O)(=O)N3CCN(C(=O)C4CCCO4)CC3)ccc21 (stereo unspecified)	i	nt	nt	nt	nt	nt
COc1cccc(Nc2ccc(C(=O)O)cc2N)c1	i	i	-66	i	i	i
Cc1cccc(COc2ccc(/C=N/NC(=O)c3nnn(-c4nonc4N)c3COc3ccc(F)cc3)cc2)c1	i	i	i	16.1	i	i
Cc1ccc(NC(=O)CSc2nnc3ccccn23)c(Cl)c1	7.9	i	nt	nt	nt	i
CCOc1ccc(C(=O)NCC(=O)N2CCC3(CC2)NCCc2[nH]cnc23)cc1	i	i	i	i	i	i
O=C(CSc1nnc(-c2ccc(F)cc2)c2ccccc12)NCC1CCCO1 (stereo unspecified)	i	i	i	i	i	8.8
CCNS(=O)(=O)c1ccc(NC(=S)NCc2ccco2)cc1	i	i	i	i	i	i
CCN1C/C(=C/c2ccc(OC)c(O)c2)C(=O)/C(=C/c2ccc(OC)c(O)c2)C1	i	i	-79	i	i	i
NC(=O)c1ncn([C@@H]2O[C@H](C(=O)N[C@H](Cc3ccccc3)C(=O)N3CCN(CC(=O)Nc4ccccn4)CC3)[C@@H](O)[C@H]2O)n1	i	i	nt	nt	nt	nt
CC1(Cc2ccc(OC(F)(F)F)cc2)C(=O)Nc2ccc(S(=O)(=O)NC3CCCCC3)cc21 (stereo unspecified)	i	i	nt	nt	nt	i
COc1cc(/C=C2\SC(=O)N(c3ccc(Cl)cc3)C2=O)cc([N+](=O)[O-])c1O	i	i	nt	66	nt	i
COC(=O)[C@]12C[C@H](CC(=O)NCc3ccc(C)o3)C(=O)N(Cc3ccccc3)C1=C[C@H](C(C)C)O[C@@H]2C1CC1	i	i	nt	nt	nt	nt
CCc1ccccc1N(CC(=O)NCc1ccco1)C(=O)CCC(=O)Nc1ccccn1	i	i	-70.4	i	i	i
CN1CCN(C(=S)c2ccc(-c3cccc([N+](=O)[O-])c3)o2)CC1	7.9	i	i	i	i	i
O=C(O)C1CN(c2ncccc2[N+](=O)[O-])C1	i	i	i	i	i	i
O=C(OCC(=O)N1CCCC1)c1c[nH]c2ccccc12	i	i	nt	nt	nt	i
COC(=O)c1c(NC(=O)c2ccco2)sc(C)c1C	i	i	i	i	i	i
CCOC(=O)NNc1ccc2nonc2c1[N+](=O)[O-]	nt	nt	i	i	-91.9	nt
COc1ccc(Cl)cc1S(=O)(=O)N1CCC(C(=O)NCCc2ccccc2)CC1	i	i	-79	i	i	i
CCC(C(=O)OCC(=O)Nc1cc(Cl)ccc1Cl)c1ccccc1 (stereo unspecified)	i	i	-66	i	i	i
Cc1nn(-c2ccccc2)c(Cl)c1CN(C(=O)CCl)c1ccc(Cl)cc1	i	i	-86	i	i	i
SMILES	SMARCA2 activ	PG9 Ab binder	HSF1 inh	HSP90 inh	AI-2 QS modul	FXN GAA850 act
N#Cc1ccc(OCCCN2CCC(C(O)(c3ccccc3)c3ccccc3)CC2)cc1	i	i	nt	nt	nt	nt
O=C(OC12CCCN(C1)/C(=C/c1cccc(Cl)c1)C2)C1CCCCC1 (stereo unspecified)	i	nt	nt	nt	nt	nt
C[C@H](CO)N1C[C@H](C)[C@@H](CN(C)C(=O)c2ccncc2)OCc2cn(nn2)CCCC1=O	i	i	nt	nt	nt	nt
COC(=O)CSc1nc(N)c(C#N)c(-c2ccc(O)cc2)c1C#N	i	i	i	i	i	i
CC(C)C[C@@H](CC#N)N1CCN(Cc2ccccc2)CCC1=O	i	i	-61	i	i	i
Cc1ccc(NC(=O)c2nc(S(=O)(=O)Cc3ccccc3)ncc2Cl)cc1	i	i	-95	i	i	i
O=C(CCc1nnc(CCCc2ccccc2)o1)NCCc1ccco1	7.8	i	i	i	i	i
COc1ccc(C(=O)OCC(=O)c2ccc3c(c2)NC(=O)CO3)cc1[N+](=O)[O-]	i	i	nt	nt	nt	i
CCc1nc(SCC(=O)Nc2ccc(F)cc2F)c2c(=O)n(C)c(=O)n(C)c2n1	i	i	i	i	i	i
